# Reference: PubChem BioAssay (NCATS)
# Results filed as inconclusive are left out. A number with no mark means an inactive call. Calls of active or inactive are those of the source. The call rests on the fitted dose curve; in most records, active means well fitted cell-killing curve with a large enough effect; inconclusive means small, poorly fitted or top-dose-only effect, or effect the other way; inactive means flat fitted curve, though single readings scatter.
# System: CASKI
# Experiment: Primary qHTS to identify gynecologic anti-cancer compounds using libraries of approved drugs and bioactive compounds (AID 1345084); further: nearly all actives have a fitted effect of over 55% in size
# Details: Gynecologic cancer cell panel viability, ATPlite luminescence, 48 h; series mostly up to 57.5 µM; activity change, negative = cytotoxicity: at the top concentration
# Outline: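 Cells, 1,000 per well, were allowed to settle for 16 h at 37 C before compound addition. Five concentrations were tested for 48 h, and viability was read by ATPlite luminescence after 15 min at room temperature.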
# On the % scale 0 is the no-effect control and ±100 the full control effect; potency means the concentration at half of the fitted maximal effect.
SMILES,"activity change, negative = cytotoxicity",Potency
C[C@@H]1CC[C@@]2(OC1)O[C@H]1C[C@H]3[C@@H]4CC=C5C[C@@H](O)CC[C@]5(C)[C@H]4CC[C@]3(C)[C@H]1[C@@H]2C,5.36% [at 25.3 µM],–
CC(C)[C@@H](CS(=O)(=O)C(C)C)N1C(=O)[C@@](C)(CC(=O)O)C[C@H](c2cccc(Cl)c2)[C@H]1c1ccc(Cl)cc1,21.2%,–
CC(C)=CCC[C@](C)(O[C@@H]1O[C@H](CO)[C@@H](O)[C@H](O)[C@H]1O)[C@H]1CC[C@]2(C)[C@@H]1[C@H](O)CC1[C@@]3(C)CC[C@H](O)C(C)(C)C3[C@@H](O[C@@H]3O[C@H](CO)[C@@H](O)[C@H](O)[C@H]3O)C[C@]12C (some centres undefined),-1.28% [at 25.3 µM],–
C/C=C(/COC(=O)/C(C)=C/C)C(=O)OC(CC)c1ccc(OC)c(OC)c1 (centres undefined),8.78% [at 38.5 µM],–
COc1ccc2cc(C(C)C(=O)Oc3ccc(C(N)=S)cc3)ccc2c1 (centres undefined),0.186%,–
C/C=C1\[C@H](O[C@@H]2O[C@H](CO)[C@@H](O)[C@H](O)[C@H]2O)OC=C(C(=O)OC)[C@H]1CC(=O)O,-6.27% [at 25.3 µM],–
C[C@@H]1O[C@@H](O[C@H]2[C@H](OC(=O)[C@]34CCC(C)(C)C[C@H]3C3=CCC5[C@@]6(C)C[C@H](O)[C@H](O[C@@H]7O[C@H](CO)[C@@H](O[C@H]8OC[C@](O)(CO)[C@H]8O)[C@H](O)[C@H]7O)[C@@](C)(CO)C6[C@H](O)C[C@@]5(C)[C@]3(C)C[C@H]4O)OC[C@H](O)[C@@H]2O)[C@H](O)[C@H](O)[C@H]1O[C@@H]1OC[C@@H](O)[C@H](O[C@@H]2OC[C@](O)(CO)[C@H]2O)[C@H]1O (some centres undefined),-0.0524% [at 6.55 µM],–
CC(C)C(=O)OC[C@H]1O[C@H](O[C@H]2O[C@H](CO)[C@@H](O)[C@H](O)[C@H]2O)[C@H](O)[C@@H](O)[C@@H]1O,1.74% [at 25.3 µM],–
O=C(COc1cccc2c(=O)[nH]ccc12)c1ccccc1,0.34%,–
CC(=O)N1CCN(Cc2ccc([C@H](C)Nc3nccc(N4C(=O)OC[C@@H]4C(C)C)n3)cc2)CC1,-0.909%,–
CCC(Nc1ncnc2nc[nH]c12)c1nc2cccc(F)c2c(=O)n1-c1ccccc1 (centres undefined),-8.92%,–
CC(C(O)/C=C/C(C)(C)O)C1CCC2(C)C3C(=O)C=C4C(CCC(O)C4(C)C)C3(C)CCC12C (centres undefined),-5.04% [at 25.3 µM],–
c1ccc(-c2ncc(CN3CCN(c4ncccn4)CC3)[nH]2)cc1,-1.01%,–
CC[C@@H](O)C[C@@H]1C(C)=C[C@@H]2CCCC[C@@H]2[C@@]1(C)C(=O)O,-4.94%,–
O=C(/C=C/c1ccc(O)cc1)OC1[C@H](O)CC(O)(C(=O)O)C[C@H]1O (some centres undefined),-19.8% [at 38.5 µM],–
O=[N+]([O-])c1cn2c(n1)OCC(OCc1ccc(OC(F)(F)F)cc1)C2 (centres undefined),1.02%,–
C=C1CCC2C(C)(C)CCC[C@]2(C)[C@H]1C/C=C(\CO)C(=O)C(=O)O (some centres undefined),11% [at 38.5 µM],–
C=CC[C@]12C[C@@H](OC)C(=O)C(OC)=C1O[C@@H](c1cc(OC)c3c(c1)OCO3)[C@@H]2C,12% [at 25.3 µM],–
COCC1OC(OC(C)(C)C2CCC3(C)C=C(C4CCC5C4(C)CC(O)C4OC(C(C)(C)OC6OC(CO)C(O)C(O)C6NC(C)=O)CCC45C)CCC3O2)C(NC(C)=O)C(O)C1O (centres undefined),12.8% [at 11.6 µM],–
CCCCc1nc2cc(/C=C/C(=O)NO)ccc2n1CCN(CC)CC,–,5.62 µM (active)
CN1CCc2nc(C(=O)N[C@@H]3C[C@@H](C(=O)N(C)C)CC[C@@H]3NC(=O)C(=O)Nc3ccc(Cl)cn3)sc2C1,0.538%,–
C[C@@]1(O)[C@H](O)[C@@H](CO)O[C@H]1n1ccc(N)nc1=O,-9.19%,–
COc1ccc(-c2nc(-c3ccc(-c4cccc(Cl)c4)o3)[nH]c2-c2ccc(OC)cc2)cc1,3.2%,–
CCOCCn1nc(CC)c2nc(N3CCC(C(=O)O)CC3)nc(Nc3cc(C)ccn3)c21,-1.42%,–
C=CCC1=C[C@]2(OC)[C@H](C)[C@@H](c3ccc(O)c(OC)c3)O[C@]2(OC)CC1=O,18% [at 38.5 µM],–
Cc1ccc(Cc2c(C)nc3nc(SCC(=O)NCCN4CCNCC4)nn3c2C)cc1,-2.64%,–
CC1CC[C@]2(C(=O)O)CC[C@]3(C(=O)O)C(=CCC4[C@@]5(C)CC[C@H](OC6OC(C)C(O)C(OC7OC(CO)C(O)C(O)C7O)C6O)C(C)(C)C5CC[C@]43C)C2C1C (some centres undefined),-1.89% [at 25.3 µM],–
C=C1CC[C@@H]2[C@@](C)(CO[C@@H]3O[C@H](CO)C(O)[C@H](O)C3O)[C@H](O)CC[C@@]2(C)[C@@H]1CC/C(C)=C/CO (some centres undefined),-5.44% [at 11.6 µM],–
O=C(Nc1ccc(-c2ccncc2)cc1)N[C@H](CO)c1ccccc1,12.7%,–
